According to PubChem BioAssay:
Activity calls are given as the source filed them.

Key:
[1] = E. coli DRC41 culture turbidity changes, primary screen, E. coli filamentation inducer project, strain DRC41, OD650, 48 h (AID 1152);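 note: E. coli MC1000 strain DRC41 lacking acrAB efflux pump and sulA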; conditions: E. coli DRC41 (acrAB sulA), higher = more signal, called active from +8 up or from −8 down
[2] = small-molecule binders of probe aLefty1, primary screen, biochemical, small-molecule microarray, 635/667 nm fluorescence (AID 1153); conditions: higher = more signal;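 note: score merges spot fluorescence with signal-to-noise ratio from the scanned slide images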
[3] = PSAC antagonists in infected red cells, primary screen, cell-based, P. falciparum Indochina, OD700, 1 h (AID 1154); conditions: P. falciparum Indochina infected RBC osmotic lysis, higher = more signal, called active from +8 up or from −8 down
[4] = PSAC antagonists in infected red cells, primary screen, cell-based, P. falciparum Indochina, OD700, 2 h (AID 1155);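 note: lysis reports solute entry through the parasite surface anion channel PSAC; channel blockers reduce lysis of infected cells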; conditions: P. falciparum Indochina infected erythrocytes, osmotic lysis OD700; higher = more signal, called active from +8 up or from −8 down
[5] = osmotic lysis modulators in infected erythrocytes, primary screen, PSAC antagonist project, cell-based, P. falciparum Indochina, OD700, 3 h (AID 1156); conditions: higher = more signal, called active from +8 up or from −8 down
[6] = PSAC antagonists in infected red cells, primary screen, cell-based, P. falciparum Indochina, OD700, 18 h (AID 1157); conditions: P. falciparum Indochina infected erythrocytes, osmotic lysis OD700, 18 h; higher = more signal, called active from +8 up or from −8 down
[7] = modulators of S6 phosphorylation in cells, primary screen, cell-based, A549, cytoblot, luminescence, serum-stimulated (AID 1158); conditions: A549 phospho-S6 cytoblot, 5 h, higher = more signal;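 note: serum-stimulated A549 lung adenocarcinoma cells; signal is phosphorylated S6 detected by cytoblot immunostaining with HRP secondary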
[8] = target: NADPH oxidase 2 (Homo sapiens) (UniProt P04839); experiment: NOX2-dependent H2O2 signal modulators, primary screen, NOX inhibitor project, cell-based, HEK293-NOX2, PMA-stimulated, Amplex Red fluorescence (AID 1159); conditions: 45 min, higher = more signal, called active from +8 up or from −8 down; note: test concentration not given here
[9] = target: NADPH oxidase 4 (Homo sapiens) (UniProt Q9NPH5); experiment: NOX4-dependent H2O2 signal modulators, primary screen, NOX inhibitor project, cell-based, HEK293-NOX4, tetracycline-induced, Amplex Red fluorescence (AID 1160); conditions: 45 min, higher = more signal, called active from +8 up or from −8 down
[10] = target: NADPH oxidase 5 (Homo sapiens) (UniProt Q96PH1); experiment: NOX5-dependent H2O2 signal modulators, primary screen, NOX inhibitor project, cell-based, HEK293-NOX5, Amplex Red fluorescence (AID 1161); conditions: HEK293-NOX5, ionomycin, 45 min, higher = more signal
[11] = A549 cell viability effects, profiling panel, calcein-AM fluorescence, 48 h, basal (AID 1162); conditions: higher = more signal; note: test concentration not given here
[12] = adipocyte viability effects, profiling panel, cell-based, 3T3-L1 adipocytes, calcein-AM fluorescence, 48 h, basal (AID 1163); conditions: 3T3-L1 adipocytes viability, higher = more signal; note: test concentration not given here
[13] = HepG2 cell viability effects, profiling panel, calcein-AM fluorescence, 48 h, basal (AID 1164); conditions: higher = more signal; note: test concentration not given here
[14] = MM1S cell viability effects, profiling panel, calcein-AM fluorescence, 48 h, basal (AID 1165); conditions: higher = more signal;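 note: viability of MM1S multiple myeloma cells under basal unstimulated conditions; test concentration not given here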
[15] = basal RPMI8226 viability, no added stimulus, profiling panel, cell-based, calcein-AM fluorescence, 48 h, PK04 Diversity Set (AID 1166); conditions: RPMI8226 myeloma viability, higher = more signal;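 note: cells grown under basal conditions without added stimulus; test concentration not given here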
[16] = basal HepG2 mitochondrial membrane potential changes, profiling panel, cell-based, JC-1 fluorescence, 24 h, 100 nL compound (AID 1167); conditions: higher = more signal; note: test concentration not given here
[17] = basal 3T3-L1 adipocyte mitochondrial potential changes, profiling panel, cell-based, JC-1 fluorescence, 3T3-L1 adipocytes, 24 h, 100 nL compound (AID 1168); conditions: JC-1 mitochondrial fluorescence, higher = more signal, called active from +8 up or from −8 down; note: test concentration not given here
[18] = basal RPMI8226 mitochondrial membrane potential changes, profiling panel, cell-based, JC-1 fluorescence, 24 h, 100 nL compound (AID 1169); conditions: RPMI8226 myeloma, JC-1 mitochondrial potential fluorescence, higher = more signal; note: test concentration not given here
[19] = basal MM1S mitochondrial membrane potential changes, profiling panel, cell-based, JC-1 fluorescence, 24 h, 100 nL compound (AID 1170); conditions: higher = more signal; note: test concentration not given here
[20] = A549 lung cancer cell viability effects, profiling panel, resazurin fluorescence, 24 h, PK04 Diversity Set (AID 1171); conditions: higher = more signal, called active from +8 up or from −8 down; note: test concentration not given here

Sequence of NADPH oxidase 4 (Homo sapiens) (Q9NPH5 whole entry, looked up): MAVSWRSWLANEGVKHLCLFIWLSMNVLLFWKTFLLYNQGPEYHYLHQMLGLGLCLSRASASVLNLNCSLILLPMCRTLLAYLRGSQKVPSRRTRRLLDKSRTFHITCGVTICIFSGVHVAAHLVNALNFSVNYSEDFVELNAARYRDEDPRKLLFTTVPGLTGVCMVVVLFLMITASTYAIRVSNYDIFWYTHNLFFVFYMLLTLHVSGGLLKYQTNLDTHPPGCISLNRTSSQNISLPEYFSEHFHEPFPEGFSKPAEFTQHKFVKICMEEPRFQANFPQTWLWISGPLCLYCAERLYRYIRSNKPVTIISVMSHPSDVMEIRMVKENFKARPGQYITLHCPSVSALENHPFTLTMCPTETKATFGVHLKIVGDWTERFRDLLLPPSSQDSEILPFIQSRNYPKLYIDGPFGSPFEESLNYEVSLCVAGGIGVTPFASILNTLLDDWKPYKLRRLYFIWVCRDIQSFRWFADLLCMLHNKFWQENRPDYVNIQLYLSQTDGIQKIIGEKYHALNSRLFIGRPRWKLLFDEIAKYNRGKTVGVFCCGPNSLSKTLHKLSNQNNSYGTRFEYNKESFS
Sequence of NADPH oxidase 5 (Homo sapiens) (Q96PH1 whole entry, looked up): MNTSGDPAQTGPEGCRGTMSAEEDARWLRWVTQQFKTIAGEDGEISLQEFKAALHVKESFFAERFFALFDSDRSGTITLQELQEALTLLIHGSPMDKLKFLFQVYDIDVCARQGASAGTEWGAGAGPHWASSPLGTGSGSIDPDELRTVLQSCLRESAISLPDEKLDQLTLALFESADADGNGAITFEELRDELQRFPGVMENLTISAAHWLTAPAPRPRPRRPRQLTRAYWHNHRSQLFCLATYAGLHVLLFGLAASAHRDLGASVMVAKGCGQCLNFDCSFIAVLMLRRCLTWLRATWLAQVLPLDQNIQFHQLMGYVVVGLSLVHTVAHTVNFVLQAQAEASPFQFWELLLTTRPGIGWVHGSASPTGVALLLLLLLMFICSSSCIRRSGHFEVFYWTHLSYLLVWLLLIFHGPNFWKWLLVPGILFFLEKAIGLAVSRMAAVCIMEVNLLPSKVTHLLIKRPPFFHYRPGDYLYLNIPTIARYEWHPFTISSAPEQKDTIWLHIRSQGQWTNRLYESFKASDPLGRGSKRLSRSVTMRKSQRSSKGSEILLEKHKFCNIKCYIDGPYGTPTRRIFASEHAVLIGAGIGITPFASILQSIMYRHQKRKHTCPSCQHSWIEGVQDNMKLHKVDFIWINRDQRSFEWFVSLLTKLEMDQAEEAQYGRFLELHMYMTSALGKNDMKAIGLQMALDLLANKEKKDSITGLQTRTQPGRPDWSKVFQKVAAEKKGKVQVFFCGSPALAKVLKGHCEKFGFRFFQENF
Sequence of NADPH oxidase 2 (Homo sapiens) (P04839 whole entry, looked up): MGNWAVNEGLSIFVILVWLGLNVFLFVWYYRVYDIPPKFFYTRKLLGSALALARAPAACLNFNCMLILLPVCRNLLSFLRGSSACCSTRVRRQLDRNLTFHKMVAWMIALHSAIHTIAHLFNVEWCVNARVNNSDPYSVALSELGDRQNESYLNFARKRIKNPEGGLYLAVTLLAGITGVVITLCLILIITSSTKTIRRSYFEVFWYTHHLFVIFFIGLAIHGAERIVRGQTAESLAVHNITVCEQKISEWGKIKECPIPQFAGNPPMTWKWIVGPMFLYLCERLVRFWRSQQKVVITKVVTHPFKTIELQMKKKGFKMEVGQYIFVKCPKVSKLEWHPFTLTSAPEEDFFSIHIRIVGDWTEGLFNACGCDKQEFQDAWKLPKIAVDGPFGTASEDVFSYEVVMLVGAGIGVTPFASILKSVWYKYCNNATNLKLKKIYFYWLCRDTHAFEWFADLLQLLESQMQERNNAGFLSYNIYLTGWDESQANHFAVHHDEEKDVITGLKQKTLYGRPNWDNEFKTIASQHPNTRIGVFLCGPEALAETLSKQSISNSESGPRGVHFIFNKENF

SMILES	z-score [1]	composite z-score [2]	z-score [3]	z-score [4]	z-score [5]	z-score [6]	z-score [7]	z-score [8]	z-score [9]	z-score [10]	z-score [11]	z-score [12]	z-score [13]	z-score [14]	z-score [15]	z-score [16]	z-score [17]	z-score [18]	z-score [19]	z-score [20]
CCOC(=O)C1=C[C@@H](C(C)(C)C)N(S(=O)(=O)c2ccc(C)cc2)[C@H]1c1ccc(F)cc1	-1.68 (inactive)	-0.0162	0.957 (inactive)	0.716 (inactive)	-0.862 (inactive)	0.634 (inactive)	-0.827	-0.829 (inactive)	-0.217 (inactive)	0.821	-1.5	0.131	-1.71	-1.55	-3	4.5	-0.43 (inactive)	-1.03	-0.781	0.627 (inactive)
COCCOC(=O)N1C(=O)[C@@]2(c3cc(C#CC4(O)CCCCCC4)ccc31)[C@H](c1ccccc1OCCO)N1[C@H](c3ccccc3)[C@H](c3ccccc3)OC(=O)[C@H]1[C@@H]2C(=O)N1CCN(c2ncccn2)CC1	0.888 (inactive)	-0.0437	1.67 (inactive)	1.31 (inactive)	0.824 (inactive)	0.712 (inactive)	-0.0324	0.342 (inactive)	0.386 (inactive)	1.03	-0.244	-0.464	1.4	-0.404	-1.14	0.673	1.86 (inactive)	-0.965	-1.05	-0.461 (inactive)
CC#CC(=O)Oc1ccccc1C=CC(=O)OCC	-0.158 (inactive)	-0.0011	8.09 (active)	1.47 (inactive)	0.692 (inactive)	0.903 (inactive)	-0.275	-0.405 (inactive)	-0.806 (inactive)	1.8	-1.54	-0.228	-0.749	-3.27	-2.23	-0.739	0.161 (inactive)	0.849	-0.259	1.5 (inactive)
COC(=O)[C@@]1(Cc2ccccc2)[C@H]2c3cc(C(=O)N4CCCC4)n(Cc4ccc(S(C)(=O)=O)cc4)c3C[C@H]2CN1C(=O)c1ccccc1	-0.94 (inactive)	0.198	1.98 (inactive)	0.238 (inactive)	0.716 (inactive)	0.742 (inactive)	-0.121	0.613 (inactive)	-1.16 (inactive)	-1.9	-0.235	0.949	-0.838	-1.09	-1.68	2.43	-1.62 (inactive)	0.148	-0.659	0.142 (inactive)
C=CCOC(=O)[C@H]1[C@@H]2C(=O)O[C@@H](c3ccccc3)[C@@H](c3ccccc3)N2[C@@H](c2ccc(OCCOC(=O)[C@@H]3C[C@@H]4C(=O)N[C@@H](CC(C)C)C(=O)N4[C@@H]3c3ccc(O)cc3)cc2)[C@]12C(=O)Nc1ccccc12	0.204 (inactive)	0.439	3.03 (inactive)	1.3 (inactive)	4.45 (inactive)	1.04 (inactive)	-0.197	1.63 (inactive)	1.18 (inactive)	1.49	-1.02	0.385	-0.529	-0.206	0.162	-1.89	0.0514 (inactive)	-0.89	-0.836	0.414 (inactive)
